Laboratory results: PubChem BioAssay (NCI)
About 83,000 compounds went through this panel and 20% of them were active in at least one assay; those are over-represented in the sample as a whole.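 Growth was measured after 48 h exposure to one concentration of compound in 96-well plates. Values under 10 count as active.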 The source made the active and inactive calls.

Columns and labels:
Assay in all cases: NCI-60 one-dose screen, 48 h (100 = growth as untreated, 0 = no growth, -100 = all killed)
Conditions in all cases: 10 µM unless noted
NCI-H23 lung = tested on: NCI-H23 lung
NCI-H226 lung = tested on: NCI-H226 lung
NCI-H322M lung = tested on: NCI-H322M lung
HOP-62 NSCLC = tested on: HOP-62 NSCLC
NCI-H460 lung = tested on: NCI-H460 lung
HOP-92 NSCLC = tested on: HOP-92 NSCLC
NCI-H522 lung = tested on: NCI-H522 lung
A549/ATCC NSCLC = tested on: A549/ATCC NSCLC
786-0 renal = tested on: 786-0 renal
COLO 205 colon = tested on: COLO 205 colon

Measured: growth

CC(=Nc1ccc(N(C)C)cc1)c1ccccc1
inactive: NCI-H23 lung 66.4% | NCI-H226 lung 59.3% | NCI-H322M lung 66.5% | HOP-62 NSCLC 54.2% | NCI-H460 lung 34.2% | HOP-92 NSCLC 30.8% | NCI-H522 lung 64.7% | A549/ATCC NSCLC 45.2% | 786-0 renal 74.5% | COLO 205 colon 13.2%

O=C(Nc1ccccc1)c1cc(Cl)ccc1O
inactive: NCI-H23 lung 53% | NCI-H226 lung 74% | NCI-H322M lung 83.1% | HOP-62 NSCLC 63.5% | NCI-H460 lung 37.4% | HOP-92 NSCLC 14.5% | NCI-H522 lung 10.3% | A549/ATCC NSCLC 33.7% | 786-0 renal 59.7% | COLO 205 colon 109%

Nc1ccc(SSc2ccc(N)cc2)cc1
inactive: NCI-H23 lung 89.9% | NCI-H226 lung 103% | NCI-H322M lung 92.5% | HOP-62 NSCLC 114% | NCI-H460 lung 100% | HOP-92 NSCLC 103% | NCI-H522 lung 84.1% | A549/ATCC NSCLC 77.7% | 786-0 renal 100% | COLO 205 colon 106%

CC(C)c1ccc2nc3ccc(C(=O)NCCN4CCN(c5ccccc5)CC4)cn3c(=O)c2c1
inactive: NCI-H23 lung 50.5% | NCI-H226 lung 38.4% | NCI-H322M lung 86.8% | HOP-62 NSCLC 90.9% | NCI-H460 lung 65.2% | HOP-92 NSCLC 58.1% | NCI-H522 lung 67.4% | A549/ATCC NSCLC 57.3% | 786-0 renal 34.4% | COLO 205 colon 45.8%

CN(C)c1ccc(C(=C2C=CC(=[N+](C)C)C=C2)c2ccc(N(C)C)cc2)cc1 (tested in a mixture with another compound)
active: NCI-H23 lung -49% | NCI-H226 lung -60% | NCI-H322M lung -27.7% | HOP-62 NSCLC -34.2% | NCI-H460 lung -75.1% | HOP-92 NSCLC -66.8% | NCI-H522 lung -47% | A549/ATCC NSCLC -18.2% | 786-0 renal -90.4% | COLO 205 colon -97.7%

Nc1nc(N)c2c(ccc3c2ccn3Cc2cccc([N+](=O)[O-])c2)n1
active: NCI-H23 lung -74.8% | NCI-H226 lung -86.6% | NCI-H322M lung -91.1% | HOP-62 NSCLC -83.7% | NCI-H460 lung -88.6% | HOP-92 NSCLC -72.1% | NCI-H522 lung -84.3% | A549/ATCC NSCLC -83% | 786-0 renal -89.6% | COLO 205 colon -88.9%

N#CSCc1ccc(Cl)c(CSC#N)c1
active: HOP-92 NSCLC -4.43% | COLO 205 colon -7.52%
inactive: NCI-H23 lung 40.4% | NCI-H226 lung 74.2% | NCI-H322M lung 98.7% | HOP-62 NSCLC 74% | NCI-H460 lung 16.3% | NCI-H522 lung 13.7% | A549/ATCC NSCLC 35.5% | 786-0 renal 32.1%

O=C(Nc1ccc(F)cc1)ON=C1CCCCC1
inactive: NCI-H23 lung 110% [100 µM] | NCI-H226 lung 96.9% [100 µM] | NCI-H322M lung 101% [100 µM] | HOP-62 NSCLC 112% [100 µM] | NCI-H460 lung 104% [100 µM] | HOP-92 NSCLC 108% [100 µM] | NCI-H522 lung 93.3% [100 µM] | A549/ATCC NSCLC 94.1% [100 µM] | 786-0 renal 87.6% [100 µM] | COLO 205 colon 125% [100 µM]

COc1ccc(N=N/N=c2\sc3cc(OC)ccc3n2C)cc1
inactive: NCI-H23 lung 79.6% | NCI-H226 lung 81.8% | NCI-H322M lung 83.9% | HOP-62 NSCLC 86.4% | NCI-H460 lung 94.9% | HOP-92 NSCLC 71.2% | NCI-H522 lung 73.8% | A549/ATCC NSCLC 69.8% | 786-0 renal 105% | COLO 205 colon 92.2%

COc1cc(/C=C(/C)C[N+](=O)[O-])ccc1O
inactive: NCI-H23 lung 98.3% | NCI-H226 lung 104% | NCI-H322M lung 92.5% | HOP-62 NSCLC 103% | NCI-H460 lung 106% | HOP-92 NSCLC 98.4% | NCI-H522 lung 72% | A549/ATCC NSCLC 85.9% | 786-0 renal 99.5% | COLO 205 colon 86.8%

Cc1ccc2nc(C[n+]3ccc4ccccc4c3)ccc2c1
inactive: NCI-H23 lung 42% | NCI-H226 lung 68.9% | NCI-H322M lung 97.6% | HOP-62 NSCLC 69.9% | NCI-H460 lung 55% | HOP-92 NSCLC 28% | NCI-H522 lung 47.1% | A549/ATCC NSCLC 51.7% | 786-0 renal 92.2% | COLO 205 colon 27.3%

S=C(NCCNC(=S)[S][Sn]([c]1ccccc1)([c]1ccccc1)[c]1ccccc1)[S][Sn]([c]1ccccc1)([c]1ccccc1)[c]1ccccc1
active: NCI-H23 lung -68.6% | NCI-H226 lung -95.4% | NCI-H322M lung -99.4% | HOP-62 NSCLC -100% | NCI-H460 lung -86.8% | HOP-92 NSCLC -87.3% | NCI-H522 lung -93.2% | A549/ATCC NSCLC -98.8% | 786-0 renal -94% | COLO 205 colon -91.3%

CCOC(=O)/C=C/c1ccc([N+](=O)[O-])o1
inactive: NCI-H23 lung 73.7% | NCI-H226 lung 20.2% | NCI-H322M lung 96% | HOP-62 NSCLC 112% | NCI-H460 lung 95.6% | HOP-92 NSCLC 47.6% | A549/ATCC NSCLC 96.4% | 786-0 renal 75.8% | COLO 205 colon 40.9%
active: NCI-H522 lung -55.1%

CC(=O)ON=C1C=CC(=C(C#N)c2ccccc2)C=C1
inactive: NCI-H23 lung 91.7% | NCI-H226 lung 66.8% | NCI-H322M lung 94.8% | HOP-62 NSCLC 55.1% | HOP-92 NSCLC 33.1% | A549/ATCC NSCLC 32.2% | 786-0 renal 15.4% | COLO 205 colon 90.6%
active: NCI-H460 lung 4.7% | NCI-H522 lung -24.2%

CC(C)(C)c1ccc(O)c(C2CCCCC2)c1
inactive: NCI-H23 lung 98% | NCI-H226 lung 104% | NCI-H322M lung 105% | HOP-62 NSCLC 107% | NCI-H460 lung 107% | HOP-92 NSCLC 96.6% | NCI-H522 lung 83.6% | A549/ATCC NSCLC 95.9% | 786-0 renal 99.8% | COLO 205 colon 103%

C[N+](C)=c1ccc2nc3c(cc(NCCCNc4cc5oc6cc(=[N+](C)C)ccc-6nc5c5ccccc45)c4ccccc43)oc-2c1
inactive: NCI-H226 lung 73.2% | NCI-H322M lung 25.3% | HOP-62 NSCLC 44.4% | HOP-92 NSCLC 59% | NCI-H522 lung 32% | A549/ATCC NSCLC 20.5%
active: NCI-H23 lung -56.1% | NCI-H460 lung -56.2% | 786-0 renal -68.5% | COLO 205 colon -64.9%

CN1c2ccccc2C(C)(C)C12C=Cc1cc(O)ccc1O2 (stereo not given)
active: HOP-92 NSCLC -6.47% | NCI-H522 lung -15.6%
inactive: NCI-H23 lung 52.3% | NCI-H226 lung 89% | NCI-H322M lung 109% | HOP-62 NSCLC 82.8% | NCI-H460 lung 67.9% | A549/ATCC NSCLC 75.2% | 786-0 renal 87.1% | COLO 205 colon 78.2%

CN(C)C(=O)SC1=C(c2c(Cl)cccc2Cl)C(=O)c2ccccc21
inactive: NCI-H23 lung 70.6% | NCI-H226 lung 111% | NCI-H322M lung 98.3% | HOP-62 NSCLC 92.2% | NCI-H460 lung 98.7% | A549/ATCC NSCLC 110% | 786-0 renal 71.5%
active: HOP-92 NSCLC 3.58% | NCI-H522 lung -74.3% | COLO 205 colon -81.8%

N#CSCC(=O)c1ccc(Cl)cc1
active: NCI-H23 lung 9.41% | HOP-92 NSCLC -3.98%
inactive: NCI-H226 lung 65.8% | NCI-H322M lung 71.7% | HOP-62 NSCLC 45.1% | NCI-H460 lung 33.5% | NCI-H522 lung 50.6% | A549/ATCC NSCLC 87.1% | 786-0 renal 22.3% | COLO 205 colon 90.3%

O=C1c2ccccc2C(=O)c2sc(Nc3ccc(Cl)cc3)nc21
active: NCI-H23 lung -53.2% | NCI-H226 lung 1.07%
inactive: NCI-H322M lung 78% | HOP-62 NSCLC 55.4% | NCI-H460 lung 87.7% | HOP-92 NSCLC 59.1% | NCI-H522 lung 15.9% | A549/ATCC NSCLC 71.8% | 786-0 renal 60.9% | COLO 205 colon 82.9%

CC1OC2CC(=O)OC2C2=C1C(=O)c1c(O)cccc1C2=O (stereo not given)
active: NCI-H23 lung -89.9% | NCI-H226 lung -80% | NCI-H322M lung -29.1% | HOP-62 NSCLC -88.2% | NCI-H460 lung -0.634% | HOP-92 NSCLC -92% | NCI-H522 lung -89.1% | A549/ATCC NSCLC 2.68% | 786-0 renal -87.9% | COLO 205 colon -87.2%

O=C1N[C@H]2[C@H](CS[C@H]2CCCCC(=O)N(CCP(c2ccccc2)c2ccccc2)CCP(c2ccccc2)c2ccccc2)N1
inactive: NCI-H23 lung 67.8% | NCI-H226 lung 89.5% | NCI-H322M lung 79.2% | HOP-62 NSCLC 80.3% | NCI-H460 lung 41.3% | HOP-92 NSCLC 56.1% | NCI-H522 lung 57.6% | A549/ATCC NSCLC 76.6% | 786-0 renal 82.8% | COLO 205 colon 29.9%

C[n+]1c(/C=C/c2ccc([N+](=O)[O-])cc2)ccc2ccccc21
inactive: NCI-H23 lung 90.4% | NCI-H226 lung 87.9% | NCI-H322M lung 111% | HOP-62 NSCLC 97.4% | NCI-H460 lung 106% | HOP-92 NSCLC 110% | NCI-H522 lung 102% | A549/ATCC NSCLC 75.7% | 786-0 renal 111% | COLO 205 colon 101%

Oc1c(Br)cc(Cl)cc1C(c1cc(Cl)cc(Br)c1O)C(Cl)(Cl)Cl
inactive: NCI-H226 lung 33.4% | NCI-H322M lung 15.2% | HOP-62 NSCLC 59.2% | A549/ATCC NSCLC 14% | 786-0 renal 26.9% | COLO 205 colon 59.2%
active: NCI-H23 lung 5.88% | NCI-H460 lung 1.1% | HOP-92 NSCLC -33.5% | NCI-H522 lung -9.4%

Cc1c2ccccc2c(C)c2c1ccc1ccccc12
inactive: NCI-H23 lung 81.6% | NCI-H226 lung 100% | NCI-H322M lung 90.8% | HOP-62 NSCLC 95.1% | NCI-H460 lung 87.6% | HOP-92 NSCLC 88.6% | NCI-H522 lung 79.5% | A549/ATCC NSCLC 78.4% | 786-0 renal 91.5% | COLO 205 colon 94.6%

COC(=O)c1nc(=S)[nH]c(C(=O)OC)c1C(=O)c1ccccn1
inactive: NCI-H23 lung 45.8% | NCI-H322M lung 56.5% | HOP-62 NSCLC 40% | NCI-H460 lung 38.6% | HOP-92 NSCLC 47.9% | NCI-H522 lung 61.8% | A549/ATCC NSCLC 107% | 786-0 renal 26.7% | COLO 205 colon 21.1%
active: NCI-H226 lung 9.58%

CCOC(=O)/C(=C\c1ccc(-c2ccccc2)cc1)C(C)=O
inactive: NCI-H23 lung 100% | NCI-H226 lung 101% | NCI-H322M lung 97.3% | HOP-62 NSCLC 110% | NCI-H460 lung 103% | HOP-92 NSCLC 101% | NCI-H522 lung 87.6% | A549/ATCC NSCLC 111% | 786-0 renal 105% | COLO 205 colon 104%
